# Screening results from PubChem.
# Pf growth 96h – P. falciparum growth inhibition at 96 hours. 320,000 tested, 6.9% active. P. falciparum luciferase reporter growth, 96 h. Potency, µM (highest dose often 28.7 µM), usual class: inhibitors. AID 504834
#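 Plates of compound plus infected erythrocytes (2% hematocrit, 0.05% parasitemia final) incubate 96 hours, 37 C, 5% CO2. Detection reagent added; reduced luminescence from the parasites' luciferase reporter flags inhibition.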
# NS1 function inh – blocks influenza NS1 protein function; Potency, µM (series often up to 46.1 µM); 270,000 tested, 0.4% active; calls by dose curve; further: actives are rising curves; nearly all actives have a fitted effect of over 50% in size
#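 Growth recovery, yeast-based: influenza A NS1 expressed in S. cerevisiae causes slow growth, and suppressors are detected by OD600. The parent strain without NS1 is used as positive control.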
# Vaccinia mCherry – vaccinia inhibition (mCherry reporter); Vaccinia virus mCherry reporter infection, fluorescence; Potency, µM (top dose mostly 36.5 µM), most hits filed as inhibitors; 310,000 tested, 0.63% active; AID 720579; calls by dose curve; tested in A549 cells; further: nearly all actives have a fitted effect of over 35% in size
# HCV inh – blocks hepatitis C virus; AID 651820; 340,000 tested, 3.4% active; Huh7.5.1 HCVcc-Cre infection, luciferase reporter, 44 h; Potency, µM (titrated, usually from 41.8 µM), hits mostly inhibitors
#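 Reporter virus HCVcc-Cre (~0.5 moi) infects cells exposed to compound; seeding density 1,000 cells/well with 4 h settling beforehand. Luminescence, 15 sec read, taken 44 h post-infection following a 15 min RT substrate incubation.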
# Pf growth 48h – P. falciparum growth inhibition at 48 hours (one generation); P. falciparum luciferase growth in erythrocytes, 48 h; Potency, µM (series often up to 28.7 µM), most hits filed as inhibitors; AID 504832; 310,000 tested, 5.9% active
#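 Read-out is firefly luciferase luminescence from an integrated reporter in P. falciparum, so falling signal marks reduced parasite growth. Infected erythrocytes were at 2% hematocrit and 0.1% parasitemia (final) in Albumax-supplemented RPMI 1640.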
# VACV Venus inh – inhibitors of vaccinia virus (Venus reporter) | Vaccinia virus Venus reporter expression, fluorescence | Potency, µM (series often up to 36.5 µM), hits mostly inhibitors | 330,000 tested, 0.46% active; calls by dose curve; tested in A549 cells; further: nearly all actives have a fitted effect of over 30% in size
# Numbers stand for hits; - = inactive; ? = inconclusive; . = no result shown; [ ] = another dose, or the depositor's remark. Hits are enriched below; roughly 11% of the tested compounds scored in any of these assays. Unless noted, the call rests on the fitted dose curve; in most records, active means well fitted inhibition curve with a large enough effect; inconclusive means small, poorly fitted or top-dose-only effect, or another doubt; inactive means no such curve, though single readings can be large or run the other way.
SMILES,Pf growth 96h,NS1 function inh,Vaccinia mCherry,HCV inh,Pf growth 48h,VACV Venus inh
COc1ccc(C)cc1NC(=O)CSc1ccc(-c2ccccn2)nn1,9.3µM,-,16µM,?,?,?
COC(=O)C1=C(c2cccc(OCc3ccccc3)c2)C[C@@H]2CC[C@H]1N2C(=O)NCc1ccc(C(F)(F)F)cc1,5.2µM,.,-,10µM,13µM,?
Cc1cc(C)nc(NC(=O)CCC2CCCC2)c1,-,-,.,-,-,.
COc1ccccc1CC(=O)Nc1ccc(-c2noc(COc3cccc(C)c3C)n2)cc1,14.7µM,-,-,?,.,-
Cc1ccc(CNC(=O)CCS(=O)(=O)c2ccc(Br)s2)o1,?,-,.,-,-,.
CC1(C)CC(=O)C(C=Nc2ccc3[nH]ncc3c2)=C(O)C1,10µM,-,?,-,-,-
O=C(NC1CC1)C1=C[C@H](C2CCCCC2)C[C@H](OCc2ccc(CO)cc2)O1,-,-,-,-,-,?
CCC(=O)NC(c1ccco1)c1cc(Cl)c2cccnc2c1O (configuration not stated),-,-,7.94µM,6.31µM,?,?
COc1cccc(-c2nc(CS(=O)(=O)CC(=O)Nc3ccc(F)cc3F)c(C)o2)c1,-,-,-,11µM,-,-
Fc1ccccc1CNC(=S)NC1CCCCC1,4.1µM,-,-,?,-,-
CCN(CC(=O)Nc1ccc(OC)cc1)C(=O)c1cc(S(=O)(=O)N(C)C)ccc1N1CCCC1,-,.,-,11µM,?,-
COc1ccccc1NS(=O)(=O)c1cc(NC(=O)C(C)C)ccc1N1CCCCC1,?,.,-,?,-,-
Cc1cc(=O)oc2cc(OCC(=O)OC(C)C(=O)Nc3ccc(S(N)(=O)=O)cc3)ccc12 (configuration not stated),.,.,-,?,.,-
CC(C)(C)CN1CCN(Cc2cccnc2)CC1CCO (configuration not stated),10µM,-,-,-,-,-
CCC(=O)Nc1nc(C)c(-c2csc(Nc3ccc(S(=O)(=O)Nc4cc(C)on4)cc3)n2)s1,-,-,.,.,.,.
COC(=O)CCC(=O)OC1(C)C(=O)C=C2C=C(C3CC3)N(Cc3ccc4c(c3)OCO4)C=C2C1=O (configuration not stated),13µM,-,-,-,?,-
Cc1ccc(Cn2cc(S(=O)(=O)c3ccc(C(C)C)cc3)c(=O)c3cc4c(cc32)OCO4)cc1,3.3µM,?,-,-,9.3µM,-
O=C1OC(c2cccs2)Sc2ccccc21 (configuration not stated),.,.,-,.,.,-
Cc1ccc(Nc2cc(C)nc(-c3ccccc3O)n2)cc1,-,-,.,?,.,.
Cc1cc2ncn(/N=C/c3cc(Br)ccc3O)c2cc1C,?,-,.,.,1µM,.
CC(=O)OCC1(C)CN(c2ccccc2)N(C(C)=O)C1=O (configuration not stated),-,.,.,-,-,.
Cc1oc(-c2ccccc2Cl)nc1CN(Cc1ccccn1)C[C@@H]1CCC(=O)N1,?,-,.,-,-,.
CN(C)S(=O)(=O)c1cccc(NC(=O)c2cc(-c3cccs3)nc3ccccc23)c1,?,-,-,?,-,-
O=C(NCc1cccc(Cl)c1)C1CCN(C(=O)c2sccc2-n2cccc2)CC1,.,.,-,.,.,-
CCn1cc[n+](C)c1P(c1ccccc1)c1ccccc1,?,-,.,-,1.31µM,.
SMILES,Pf growth 96h,NS1 function inh,Vaccinia mCherry,HCV inh,Pf growth 48h,VACV Venus inh
CSc1ccc(C2NN=C(c3ccccc3)S2)cc1 (configuration not stated),.,.,-,-,.,-
O=C(O)CCN1C(=O)C2CCCCC2C1=O (configuration not stated),0.738µM,-,-,-,.,-
COc1c(/C=N/Nc2nc(N3CCCCC3)nc(N3CCCCC3)n2)cccc1[N+](=O)[O-],?,-,-,?,?,-
COc1cc2cnc(-c3ccccc3)cc2cc1OC,.,.,-,22µM,.,-
CN(O)/C=c1/ccc2c(n1)C(=O)C=CC=2,12µM,-,.,-,8.3µM,-
NC1=NC2(CCCCC2)N(c2ccc(F)cc2)C(N)=N1,-,-,-,-,13.1µM,-
O=C(CSc1nc2ccccc2[nH]1)NC1CCS(=O)(=O)C1 (configuration not stated),.,-,-,-,-,-
COc1ccc(NC(=O)CN(C)CC(=O)Nc2ccc(Cl)c(S(=O)(=O)N(C)C)c2)cc1,?,.,-,-,-,-
COc1cc(/C=N/NC(=O)c2cccs2)ccc1OCc1ccccc1,?,-,.,-,?,.
CN(CC(=O)Nc1ccc(F)cc1)C(=O)COC(=O)c1cc(S(=O)(=O)N(C)C)ccc1N1CCCC1,8.3µM,.,-,-[8.37 µM],12µM,-
COc1cc(/C=N/Nc2cccc3cccnc23)cc(OC)c1O,-,.,-,22µM,?,-
COc1ccc(NC(=S)NC(NC(=O)/C=C/c2ccccc2)C(Cl)(Cl)Cl)cc1 (configuration not stated),2.33µM,-,?,-,?,?
Clc1ccc(OCc2nn3c(-c4ccncc4)nnc3s2)cc1,-,-,-,-,-,-
CN1CCN(S(=O)(=O)c2cccc(C(=O)Nc3ccccc3N3CCCC3)c2)CC1,-,-,-,-,-,-
CN1C(=O)c2ccccc2Sc2ccc(NC(=O)Cc3c(F)cccc3Cl)cc21,.,.,-,.,.,-
CC1CCCCC1NC(=O)/C(C#N)=C/c1ccccc1F (configuration not stated),11.7µM,-,-,?,?,-
CCNc1nc2c(cnn2C)c(=O)[nH]1,.,.,-,-,.,-
CC(C)(C)c1ccc(CN(Cc2ccco2)Cc2nnnn2C2CCCC2)cc1,5.2µM,-,?,?,9.3µM,-
CCS(=O)(=O)N1CCC(C(=O)Nc2cccc(C(C)=O)c2)CC1,-,-,-,-,-,-
COc1ccc(NS(=O)(=O)c2cccc(C(=O)N3CCN(C(=O)c4ccco4)CC3)c2)cc1,.,.,.,-,.,.
CCC[C@H]1NC(=O)[C@H](C)N(C)C(=O)C(C)(C)C(=O)C(C)NC(=O)[C@H](Cc2ccc(OC)cc2)N(C)C(=O)[C@H](C(C)C)N(C)C(=O)CNC(=O)[C@H](CC(C)C)N(C)C(=O)CNC(=O)[C@H]([C@@H](C)CC)OC(=O)[C@H]1C (some centres not stated),.,.,?,0.56µM,.,0.32µM
CCn1c2ccccc2c2cc(NC(=O)COC(=O)c3ccccc3O)ccc21,-,-,-,11µM,-,-
CC[N+](C)(C)c1cccc(O)c1,1.7µM,-,-,-[8.37 µM],?,-
CCOC(=O)c1cnc2c(cnn2C)c1Cl,?,.,-,-,-,-
Cc1sc2nc(-c3ccccc3)[nH]c(=O)c2c1-c1ccccc1,-,-,.,-,-,.
CSc1ccccc1C(=O)NCc1cccnc1,-,-,-,-,-,-
Cc1cc(/C=N/n2cnnc2)c(C)n1-c1ccc(OCc2ccc(Cl)cc2)cc1,11.7µM,-,?,7.94µM,.,-
Cc1cc2c(=O)n(Cc3ccco3)c(SCC(=O)c3ccc(Cl)s3)nc2s1,-,-,.,?,5.9µM,.
Cc1ccc(C(=O)NCCc2nnc3n2CCN(Cc2ccc4ccccc4c2)CC3)c(C)c1,.,.,-,.,.,-
